Results from the supplement of paper PMC10849652.
Of roughly 7,900 targets only a part is listed; those with a hit were picked by preference. About 0.6% of all pairs of compound and target were hits. Values without a mark were called inactive.

How the values were obtained:
Assay in all cases: log2 fold change, soluble protein after heating vs DMSO (PISA); higher = thermal stabilisation; K562 cells, 10 uM, 30 min; active = over 0.2 and 3.5 SD of the protein, either way, in both replicates (recomputed)
[1] = compound: NC(=O)Nc1cc(-c2cccc(F)c2)sc1C(=O)N[C@H]1CCCNC1
Summary of the method: (§1)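 Thermal stability values are relative to control samples and come from duplicates. They are expressed as log2 fold changes. For measurement, K562 cells (2×10^6 cells/mL) received 10 μM compound for 30 min, and aliquots were heated for 3 min over 48°C-58°C, pooled, and extracted at 4°C in PBS with 0.5% NP-40. Soluble protein, the supernatant after 21,000xg for 90 min, was quantified by TMTpro 16plex LC-MS/MS with equalised channel sums.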

[2] = compound: NC(=O)c1cnc(N[C@@H]2CCCC[C@@H]2N)nc1Nc1cccc(-n2nccn2)c1
Summary of the method: as §1

[3] = compound: NC1(c2ccc(-c3nc4ccn5c(=O)[nH]nc5c4cc3-c3ccccc3)cc2)CCC1
Summary of the method: as §1

[4] = compound: NCC(=O)Nc1ccc(-n2nc(C(F)(F)F)cc2-c2ccc3c(ccc4ccccc43)c2)cc1
Summary of the method: as §1

entinostat = compound: Nc1ccccc1NC(=O)c1ccc(CNC(=O)OCc2cccnc2)cc1 [entinostat]
Summary of the method: as §1

vorinostat = compound: O=C(CCCCCCC(=O)Nc1ccccc1)NO [vorinostat]
Summary of the method: as §1

citarinostat = compound: O=C(CCCCCCNC(=O)c1cnc(N(c2ccccc2)c2ccccc2Cl)nc1)NO [citarinostat]
Summary of the method: as §1

silmitasertib = compound: O=C(O)c1ccc2c(c1)nc(Nc1cccc(Cl)c1)c1ccncc12 [silmitasertib]
Summary of the method: as §1

[5] = compound: O=C1NC(=O)C(c2cnc3ccccn23)=C1c1cn2c3c(cc(F)cc13)CN(C(=O)N1CCCCC1)CC2
Summary of the method: as §1

[6] = compound: c1cc(OCCN2CCCCC2)cc(-c2n[nH]c3ccc(-c4nnc[nH]4)cc23)c1
Summary of the method: as §1

Chain of UniProt Q9NVR5 (Q9NVR5 whole entry, looked up): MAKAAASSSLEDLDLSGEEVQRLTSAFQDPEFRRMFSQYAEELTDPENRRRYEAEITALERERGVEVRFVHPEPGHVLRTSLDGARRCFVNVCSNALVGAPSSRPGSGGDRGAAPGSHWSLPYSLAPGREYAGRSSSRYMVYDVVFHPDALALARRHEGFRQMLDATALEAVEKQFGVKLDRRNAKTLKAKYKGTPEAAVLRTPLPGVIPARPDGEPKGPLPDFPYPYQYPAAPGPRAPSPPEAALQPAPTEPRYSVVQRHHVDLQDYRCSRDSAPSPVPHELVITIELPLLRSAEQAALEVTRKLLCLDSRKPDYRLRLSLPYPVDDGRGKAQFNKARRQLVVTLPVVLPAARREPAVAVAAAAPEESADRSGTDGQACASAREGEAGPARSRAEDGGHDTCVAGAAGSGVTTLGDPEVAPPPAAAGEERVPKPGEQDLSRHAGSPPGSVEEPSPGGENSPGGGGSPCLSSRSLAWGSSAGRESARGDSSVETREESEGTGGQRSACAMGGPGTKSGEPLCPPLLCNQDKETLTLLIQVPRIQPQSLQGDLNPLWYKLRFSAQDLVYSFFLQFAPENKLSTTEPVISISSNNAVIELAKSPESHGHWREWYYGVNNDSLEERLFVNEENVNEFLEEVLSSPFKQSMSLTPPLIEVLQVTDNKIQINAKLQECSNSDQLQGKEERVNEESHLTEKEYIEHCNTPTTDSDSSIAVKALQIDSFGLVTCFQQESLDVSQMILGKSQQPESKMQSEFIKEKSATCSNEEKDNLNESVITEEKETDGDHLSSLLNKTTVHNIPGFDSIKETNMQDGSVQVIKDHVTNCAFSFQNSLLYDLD
Chain of UniProt Q9HBU6 (Q9HBU6 whole entry, looked up): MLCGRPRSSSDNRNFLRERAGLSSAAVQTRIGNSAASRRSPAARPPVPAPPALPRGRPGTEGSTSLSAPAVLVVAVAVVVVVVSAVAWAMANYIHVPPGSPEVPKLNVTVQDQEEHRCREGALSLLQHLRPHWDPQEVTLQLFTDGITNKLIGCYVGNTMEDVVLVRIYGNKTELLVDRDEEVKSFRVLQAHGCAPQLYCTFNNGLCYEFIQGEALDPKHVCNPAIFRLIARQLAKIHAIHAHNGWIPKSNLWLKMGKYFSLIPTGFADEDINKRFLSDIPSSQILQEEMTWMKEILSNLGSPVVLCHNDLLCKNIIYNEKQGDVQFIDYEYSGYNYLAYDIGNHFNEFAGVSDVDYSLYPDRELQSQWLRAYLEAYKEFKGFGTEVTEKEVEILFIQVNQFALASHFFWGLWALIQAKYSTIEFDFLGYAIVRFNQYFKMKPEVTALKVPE
Chain of UniProt P49366 (P49366 whole entry, looked up): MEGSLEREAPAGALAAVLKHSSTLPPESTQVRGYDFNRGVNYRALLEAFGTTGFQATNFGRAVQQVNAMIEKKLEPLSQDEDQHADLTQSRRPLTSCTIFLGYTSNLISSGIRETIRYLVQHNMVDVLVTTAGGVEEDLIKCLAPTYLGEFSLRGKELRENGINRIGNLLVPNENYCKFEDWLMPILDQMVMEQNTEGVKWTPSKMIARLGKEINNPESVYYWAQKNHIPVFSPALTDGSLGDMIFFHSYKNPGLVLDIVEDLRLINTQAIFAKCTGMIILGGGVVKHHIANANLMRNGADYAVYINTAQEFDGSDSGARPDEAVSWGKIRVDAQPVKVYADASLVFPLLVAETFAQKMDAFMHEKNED
Chain of UniProt Q96GE9 (Q96GE9 whole entry, looked up): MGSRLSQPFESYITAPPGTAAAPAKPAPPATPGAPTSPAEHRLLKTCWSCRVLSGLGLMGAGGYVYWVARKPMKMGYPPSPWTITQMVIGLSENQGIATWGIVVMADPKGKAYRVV
Chain of UniProt Q9NV06 (Q9NV06 whole entry, looked up): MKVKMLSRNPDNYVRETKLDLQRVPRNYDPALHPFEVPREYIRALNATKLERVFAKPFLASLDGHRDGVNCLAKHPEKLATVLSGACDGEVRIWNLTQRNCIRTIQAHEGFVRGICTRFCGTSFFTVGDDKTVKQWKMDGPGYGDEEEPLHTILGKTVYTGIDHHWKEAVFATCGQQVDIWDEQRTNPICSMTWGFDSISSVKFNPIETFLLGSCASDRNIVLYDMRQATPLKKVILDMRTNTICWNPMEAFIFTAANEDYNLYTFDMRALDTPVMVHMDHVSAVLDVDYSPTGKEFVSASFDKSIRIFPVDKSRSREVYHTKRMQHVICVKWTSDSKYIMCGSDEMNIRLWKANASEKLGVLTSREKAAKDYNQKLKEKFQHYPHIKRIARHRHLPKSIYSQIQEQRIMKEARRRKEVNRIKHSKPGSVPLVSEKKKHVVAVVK
Chain of UniProt Q9UPT5 (Q9UPT5 whole entry, looked up): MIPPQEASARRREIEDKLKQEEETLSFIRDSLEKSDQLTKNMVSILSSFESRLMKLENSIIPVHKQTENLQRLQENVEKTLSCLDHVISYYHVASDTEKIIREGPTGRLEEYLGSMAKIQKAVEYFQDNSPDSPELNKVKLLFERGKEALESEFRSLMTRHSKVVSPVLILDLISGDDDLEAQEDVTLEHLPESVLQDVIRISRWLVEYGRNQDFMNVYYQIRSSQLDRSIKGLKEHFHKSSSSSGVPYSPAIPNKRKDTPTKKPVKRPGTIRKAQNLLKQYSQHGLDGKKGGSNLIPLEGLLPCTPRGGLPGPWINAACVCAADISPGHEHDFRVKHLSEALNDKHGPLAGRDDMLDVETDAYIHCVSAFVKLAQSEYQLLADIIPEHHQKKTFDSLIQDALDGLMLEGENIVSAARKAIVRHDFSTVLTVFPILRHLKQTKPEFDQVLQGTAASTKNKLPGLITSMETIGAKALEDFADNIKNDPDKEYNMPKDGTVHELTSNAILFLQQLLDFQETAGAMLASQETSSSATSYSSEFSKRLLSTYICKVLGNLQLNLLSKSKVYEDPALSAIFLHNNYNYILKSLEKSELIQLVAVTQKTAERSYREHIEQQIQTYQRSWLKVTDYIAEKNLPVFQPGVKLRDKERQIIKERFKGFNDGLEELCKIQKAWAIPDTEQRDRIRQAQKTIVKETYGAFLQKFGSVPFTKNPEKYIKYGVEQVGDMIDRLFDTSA
Chain of UniProt O60911 (O60911 whole entry, looked up): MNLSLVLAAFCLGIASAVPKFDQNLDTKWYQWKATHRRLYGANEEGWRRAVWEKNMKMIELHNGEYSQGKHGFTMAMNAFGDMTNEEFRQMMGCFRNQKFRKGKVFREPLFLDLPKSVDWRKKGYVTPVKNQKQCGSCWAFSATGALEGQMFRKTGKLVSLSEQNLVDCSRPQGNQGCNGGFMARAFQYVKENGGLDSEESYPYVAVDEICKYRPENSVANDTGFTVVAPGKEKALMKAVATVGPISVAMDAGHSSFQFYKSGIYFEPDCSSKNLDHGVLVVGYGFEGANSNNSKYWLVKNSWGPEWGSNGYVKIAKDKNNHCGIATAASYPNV
Chain of UniProt O15121 (O15121 whole entry, looked up): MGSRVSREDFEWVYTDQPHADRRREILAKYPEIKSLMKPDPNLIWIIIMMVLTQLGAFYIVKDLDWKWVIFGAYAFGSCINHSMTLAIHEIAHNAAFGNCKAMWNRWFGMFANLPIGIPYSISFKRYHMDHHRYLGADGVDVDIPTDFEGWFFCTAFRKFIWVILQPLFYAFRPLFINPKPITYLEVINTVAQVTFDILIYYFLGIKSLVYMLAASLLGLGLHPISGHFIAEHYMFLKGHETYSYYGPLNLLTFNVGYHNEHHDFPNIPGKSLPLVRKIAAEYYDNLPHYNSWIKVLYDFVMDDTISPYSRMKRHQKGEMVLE
Chain of UniProt O76075 (O76075 whole entry, looked up): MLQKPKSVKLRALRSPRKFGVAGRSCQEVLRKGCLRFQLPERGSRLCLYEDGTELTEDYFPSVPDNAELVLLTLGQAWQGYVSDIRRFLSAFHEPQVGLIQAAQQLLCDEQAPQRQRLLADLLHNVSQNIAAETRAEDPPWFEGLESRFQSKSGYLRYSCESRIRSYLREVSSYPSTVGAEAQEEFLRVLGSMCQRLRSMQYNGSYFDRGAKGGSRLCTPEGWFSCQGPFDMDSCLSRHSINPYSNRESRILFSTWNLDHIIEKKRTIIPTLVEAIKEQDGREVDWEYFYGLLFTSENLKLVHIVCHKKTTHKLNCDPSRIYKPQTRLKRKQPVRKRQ
Chain of UniProt Q9NYP7 (Q9NYP7 whole entry, looked up): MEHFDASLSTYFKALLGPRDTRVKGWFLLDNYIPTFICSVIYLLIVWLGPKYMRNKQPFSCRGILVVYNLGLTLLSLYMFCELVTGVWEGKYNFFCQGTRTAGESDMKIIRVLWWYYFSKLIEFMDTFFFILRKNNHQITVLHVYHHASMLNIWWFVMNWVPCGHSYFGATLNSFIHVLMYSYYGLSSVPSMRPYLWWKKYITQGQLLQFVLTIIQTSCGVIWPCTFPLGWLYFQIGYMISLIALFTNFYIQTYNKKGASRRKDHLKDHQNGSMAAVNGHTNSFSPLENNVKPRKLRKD
Chain of UniProt Q9BPY3 (Q9BPY3 whole entry, looked up): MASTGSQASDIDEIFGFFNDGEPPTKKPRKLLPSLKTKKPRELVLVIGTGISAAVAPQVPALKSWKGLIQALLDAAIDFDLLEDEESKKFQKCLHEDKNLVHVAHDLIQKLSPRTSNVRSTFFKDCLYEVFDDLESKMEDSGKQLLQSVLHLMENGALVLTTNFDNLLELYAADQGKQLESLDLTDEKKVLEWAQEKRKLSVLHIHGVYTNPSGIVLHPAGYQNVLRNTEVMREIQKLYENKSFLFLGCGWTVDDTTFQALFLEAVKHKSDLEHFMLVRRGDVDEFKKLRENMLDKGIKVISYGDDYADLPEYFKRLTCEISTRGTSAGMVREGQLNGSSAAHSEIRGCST
Chain of UniProt Q9NSI2 (Q9NSI2 whole entry, looked up): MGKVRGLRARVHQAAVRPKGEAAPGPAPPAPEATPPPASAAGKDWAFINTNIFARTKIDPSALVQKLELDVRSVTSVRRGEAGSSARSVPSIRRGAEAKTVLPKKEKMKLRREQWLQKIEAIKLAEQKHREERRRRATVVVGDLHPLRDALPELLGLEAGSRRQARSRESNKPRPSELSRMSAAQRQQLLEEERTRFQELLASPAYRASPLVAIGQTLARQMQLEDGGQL

Target	log2 fold change [1]	log2 fold change [2]	log2 fold change [3]	log2 fold change [4]	log2 fold change (entinostat)	log2 fold change (vorinostat)	log2 fold change (citarinostat)	log2 fold change (silmitasertib)	log2 fold change [5]	log2 fold change [6]
DEGS1 (UniProt O15121)	-0.101	0.249	0.086	-0.169	-0.006	0.077	0.109	-0.053	-0.003	-0.063
DHPS (UniProt P49366)	0.01	0.051	0.014	0.053	-0.045	0.04	0.022	-0.013	0.08	-0.026
CTSA (UniProt P10619)	0.031	0.092	-0.067	-0.013	0.001	-0.03	-0.005	0.044	-0.023	0.134
DNAAF2 (UniProt Q9NVR5)	0.039	0.025	-0.042	-0.044	-0.06	0	-0.034	0.016	-0.003	-0.03
DDB1 (UniProt Q16531)	0.027	-0.025	-0.024	-0.004	-0.022	-0.021	0.02	-0.002	-0.018	-0.03
FAM114A2 (UniProt Q9NRY5)	0.023	-0.089	-0.151	-0.062	0.051	0.034	0.05	0.02	-0.016	-0.013
EXOC5 (UniProt O00471)	0.01	-0.101	-0.222	-0.063	0.069	0.086	0.027	0.042	-0.02	-0.153
EFL1 (UniProt Q7Z2Z2)	0.001	-0.023	-0.106	-0.026	0.025	0.071	0.047	0.017	-0.025	-0.023
FAF2 (UniProt Q96CS3)	-0.016	-0.038	-0.038	-0.027	0.021	0.092	0.015	0.007	-0.054	-0.018
FAM118B (UniProt Q9BPY3)	-0.034	-0.118	-0.381 (active)	-0.027	0.047	0.064	0.052	-0.082	-0.13	-0.078
EGLN1 (UniProt Q9GZT9)	0.095	-0.016	-0.043	-0.029	-0.009	0.021	0.034	0.024	0.014	-0.178
DHFR (UniProt P00374)	0.095	0.209	0.849 (active)	-0.139	-0.02	0.082	0.042	0.57 (active)	0.072	-0.048
FAM177A1 isoform 2 (UniProt Q8N128)	0.047	-0.053	-0.023	-0.038	0.007	0.072	0.047	0.029	-0.089	0.002
FAM207A (UniProt Q9NSI2)	-0.005	0.076	-0.165	-0.042	0.052	0.015	0.106	0.356	0.099	-0.117
ELOVL5 isoform 2 (UniProt Q9NYP7)	-0.07	0.001	-0.194	-0.065	0.056	0.062	0	0.098	0.035	-0.158
DUS3L (UniProt Q96G46)	0.113	-0.012	0.194	0.003	0.003	0.093	0.058	0.112	-0.176	-0.029
DHX16 (UniProt O60231)	0.005	0.018	-0.021	-0.044	0.013	0.001	0.049	-0.142	-0.012	-0.041
EXOC7 (UniProt Q9UPT5)	0.009	-0.142	-0.223	-0.022	0.04	0.09	0.077	0.052	0.028	-0.012
DTWD2 (UniProt Q8NBA8)	0.284	-0.03	-0.058	0.068	-0.079	0	0.152	0.089	0.26	-0.123
DDX4 (UniProt Q9NQI0)	-1.13 (active)	0.01	0.297	-0.35	-0.405	-0.253	-0.146	0.171	-0.273	-0.194
DNAJB12 (UniProt Q9NXW2)	-0.03	-0.018	-0.048	-0.029	0.001	0.027	0.027	0.079	-0.038	0.002
DFFB (UniProt O76075)	0.028	-0.064	-0.037	0.069	0	0.016	0.057	0.087	0.048	-0.08
DAB2 (UniProt P98082)	-0.006	-0.033	-0.124	0.016	-0.026	-0.066	0.037	0.102	0.001	-0.041
CWC27 (UniProt Q6UX04)	-0.062	0.016	-0.142	-0.103	0.113	0.062	0.089	0.062	-0.092	0.026
DCAF13 (UniProt Q9NV06)	-0.004	0.049	0.196	0.077	-0.058	0.004	-0.044	0.108	0.054	-0.077
CYFIP1 (UniProt Q7L576)	-0.088	-0.029	-0.143	0.003	0.02	-0.025	0.031	0.009	-0.039	-0.064
CTSV (UniProt O60911)	0	-0.066	-0.296	-0.052	-0.063	-0.029	-0.008	0.027	-0.105	0.165
DMAC1 (UniProt Q96GE9)	0.136	0.031	0.015	-0.07	-0.004	0.019	-0.003	-0.185	-0.427	0.113
ETNK1 (UniProt Q9HBU6)	0.25 (active)	0.011	-0.144	-0.057	0.089	-0.01	0.019	0.041	0.208	-0.084
E2F4 (UniProt Q16254)	0.004	-0.052	-0.105	-0.032	0.016	-0.052	0.067	0.001	0.015	0.005
